# Source: the supplement of paper PMC11001985
# Compound: C#CCNC(=O)CCSSCCC(=O)NCCc1ccc(C=O)c(C=O)c1
# Test: lysine labeling ratio R10:1 (500 µM / 50 µM probe), SILAC-ABPP in living cells; higher = lower intrinsic lysine reactivity toward the probe, active = 2 or less
# Details: HeLa; probe concentrations 500 vs 50 µM
# Procedure, shortened: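 For each lysine, R is the median over forward and reverse replicates of the filtered median MS1 peptide ratio of high probe to low probe. The probe, an alkyne-tagged, disulfide-linked lysine probe, was given at 500 µM or 50 µM to living SILAC light and heavy HeLa cells in PBS at room temperature, with label swaps. Values are capped at 20.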
# Sequence of UniProt Q8WWI1 (Q8WWI1 whole entry): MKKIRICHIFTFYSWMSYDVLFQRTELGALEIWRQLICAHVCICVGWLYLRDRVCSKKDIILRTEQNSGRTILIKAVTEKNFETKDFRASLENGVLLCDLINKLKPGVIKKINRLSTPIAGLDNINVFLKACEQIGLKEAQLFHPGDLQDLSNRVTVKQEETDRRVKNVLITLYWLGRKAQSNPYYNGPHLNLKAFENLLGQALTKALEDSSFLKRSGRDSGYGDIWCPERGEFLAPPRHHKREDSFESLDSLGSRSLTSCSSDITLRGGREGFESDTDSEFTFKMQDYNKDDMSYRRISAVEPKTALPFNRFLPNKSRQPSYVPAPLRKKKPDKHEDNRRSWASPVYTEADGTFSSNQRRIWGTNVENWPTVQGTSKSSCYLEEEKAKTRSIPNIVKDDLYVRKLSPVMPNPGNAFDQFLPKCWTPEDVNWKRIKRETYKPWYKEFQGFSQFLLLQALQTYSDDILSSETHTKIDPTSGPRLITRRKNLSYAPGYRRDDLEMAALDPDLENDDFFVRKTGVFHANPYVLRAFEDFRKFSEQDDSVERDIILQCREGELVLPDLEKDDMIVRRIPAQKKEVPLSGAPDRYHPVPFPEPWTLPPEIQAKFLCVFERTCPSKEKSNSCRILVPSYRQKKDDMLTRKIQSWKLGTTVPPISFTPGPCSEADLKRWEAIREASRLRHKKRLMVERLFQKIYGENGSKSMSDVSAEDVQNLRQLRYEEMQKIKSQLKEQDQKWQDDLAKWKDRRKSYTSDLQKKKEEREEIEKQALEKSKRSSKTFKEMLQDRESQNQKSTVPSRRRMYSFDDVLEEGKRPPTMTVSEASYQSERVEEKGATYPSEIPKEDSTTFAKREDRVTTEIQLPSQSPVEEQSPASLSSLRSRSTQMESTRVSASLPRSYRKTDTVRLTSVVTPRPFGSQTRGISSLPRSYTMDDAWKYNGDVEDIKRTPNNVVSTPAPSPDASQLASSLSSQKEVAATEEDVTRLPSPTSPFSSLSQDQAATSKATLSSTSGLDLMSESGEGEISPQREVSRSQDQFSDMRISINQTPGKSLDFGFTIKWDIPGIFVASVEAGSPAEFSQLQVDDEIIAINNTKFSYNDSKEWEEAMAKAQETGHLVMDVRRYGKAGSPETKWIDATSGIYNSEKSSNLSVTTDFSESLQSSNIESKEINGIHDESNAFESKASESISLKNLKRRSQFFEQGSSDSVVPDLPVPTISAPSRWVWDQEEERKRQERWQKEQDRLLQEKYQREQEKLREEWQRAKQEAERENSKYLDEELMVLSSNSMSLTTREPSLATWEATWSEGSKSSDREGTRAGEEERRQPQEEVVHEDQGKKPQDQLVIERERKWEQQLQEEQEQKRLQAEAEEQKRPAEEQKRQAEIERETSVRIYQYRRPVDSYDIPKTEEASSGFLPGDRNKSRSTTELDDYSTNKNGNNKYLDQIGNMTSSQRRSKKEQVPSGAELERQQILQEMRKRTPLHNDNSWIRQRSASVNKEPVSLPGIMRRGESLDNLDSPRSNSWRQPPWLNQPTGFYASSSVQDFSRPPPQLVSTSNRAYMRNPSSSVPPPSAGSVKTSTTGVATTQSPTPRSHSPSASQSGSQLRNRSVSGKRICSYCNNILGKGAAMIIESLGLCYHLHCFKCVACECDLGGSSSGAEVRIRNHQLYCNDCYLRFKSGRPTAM
# Sequence of UniProt P21333 (P21333 whole entry): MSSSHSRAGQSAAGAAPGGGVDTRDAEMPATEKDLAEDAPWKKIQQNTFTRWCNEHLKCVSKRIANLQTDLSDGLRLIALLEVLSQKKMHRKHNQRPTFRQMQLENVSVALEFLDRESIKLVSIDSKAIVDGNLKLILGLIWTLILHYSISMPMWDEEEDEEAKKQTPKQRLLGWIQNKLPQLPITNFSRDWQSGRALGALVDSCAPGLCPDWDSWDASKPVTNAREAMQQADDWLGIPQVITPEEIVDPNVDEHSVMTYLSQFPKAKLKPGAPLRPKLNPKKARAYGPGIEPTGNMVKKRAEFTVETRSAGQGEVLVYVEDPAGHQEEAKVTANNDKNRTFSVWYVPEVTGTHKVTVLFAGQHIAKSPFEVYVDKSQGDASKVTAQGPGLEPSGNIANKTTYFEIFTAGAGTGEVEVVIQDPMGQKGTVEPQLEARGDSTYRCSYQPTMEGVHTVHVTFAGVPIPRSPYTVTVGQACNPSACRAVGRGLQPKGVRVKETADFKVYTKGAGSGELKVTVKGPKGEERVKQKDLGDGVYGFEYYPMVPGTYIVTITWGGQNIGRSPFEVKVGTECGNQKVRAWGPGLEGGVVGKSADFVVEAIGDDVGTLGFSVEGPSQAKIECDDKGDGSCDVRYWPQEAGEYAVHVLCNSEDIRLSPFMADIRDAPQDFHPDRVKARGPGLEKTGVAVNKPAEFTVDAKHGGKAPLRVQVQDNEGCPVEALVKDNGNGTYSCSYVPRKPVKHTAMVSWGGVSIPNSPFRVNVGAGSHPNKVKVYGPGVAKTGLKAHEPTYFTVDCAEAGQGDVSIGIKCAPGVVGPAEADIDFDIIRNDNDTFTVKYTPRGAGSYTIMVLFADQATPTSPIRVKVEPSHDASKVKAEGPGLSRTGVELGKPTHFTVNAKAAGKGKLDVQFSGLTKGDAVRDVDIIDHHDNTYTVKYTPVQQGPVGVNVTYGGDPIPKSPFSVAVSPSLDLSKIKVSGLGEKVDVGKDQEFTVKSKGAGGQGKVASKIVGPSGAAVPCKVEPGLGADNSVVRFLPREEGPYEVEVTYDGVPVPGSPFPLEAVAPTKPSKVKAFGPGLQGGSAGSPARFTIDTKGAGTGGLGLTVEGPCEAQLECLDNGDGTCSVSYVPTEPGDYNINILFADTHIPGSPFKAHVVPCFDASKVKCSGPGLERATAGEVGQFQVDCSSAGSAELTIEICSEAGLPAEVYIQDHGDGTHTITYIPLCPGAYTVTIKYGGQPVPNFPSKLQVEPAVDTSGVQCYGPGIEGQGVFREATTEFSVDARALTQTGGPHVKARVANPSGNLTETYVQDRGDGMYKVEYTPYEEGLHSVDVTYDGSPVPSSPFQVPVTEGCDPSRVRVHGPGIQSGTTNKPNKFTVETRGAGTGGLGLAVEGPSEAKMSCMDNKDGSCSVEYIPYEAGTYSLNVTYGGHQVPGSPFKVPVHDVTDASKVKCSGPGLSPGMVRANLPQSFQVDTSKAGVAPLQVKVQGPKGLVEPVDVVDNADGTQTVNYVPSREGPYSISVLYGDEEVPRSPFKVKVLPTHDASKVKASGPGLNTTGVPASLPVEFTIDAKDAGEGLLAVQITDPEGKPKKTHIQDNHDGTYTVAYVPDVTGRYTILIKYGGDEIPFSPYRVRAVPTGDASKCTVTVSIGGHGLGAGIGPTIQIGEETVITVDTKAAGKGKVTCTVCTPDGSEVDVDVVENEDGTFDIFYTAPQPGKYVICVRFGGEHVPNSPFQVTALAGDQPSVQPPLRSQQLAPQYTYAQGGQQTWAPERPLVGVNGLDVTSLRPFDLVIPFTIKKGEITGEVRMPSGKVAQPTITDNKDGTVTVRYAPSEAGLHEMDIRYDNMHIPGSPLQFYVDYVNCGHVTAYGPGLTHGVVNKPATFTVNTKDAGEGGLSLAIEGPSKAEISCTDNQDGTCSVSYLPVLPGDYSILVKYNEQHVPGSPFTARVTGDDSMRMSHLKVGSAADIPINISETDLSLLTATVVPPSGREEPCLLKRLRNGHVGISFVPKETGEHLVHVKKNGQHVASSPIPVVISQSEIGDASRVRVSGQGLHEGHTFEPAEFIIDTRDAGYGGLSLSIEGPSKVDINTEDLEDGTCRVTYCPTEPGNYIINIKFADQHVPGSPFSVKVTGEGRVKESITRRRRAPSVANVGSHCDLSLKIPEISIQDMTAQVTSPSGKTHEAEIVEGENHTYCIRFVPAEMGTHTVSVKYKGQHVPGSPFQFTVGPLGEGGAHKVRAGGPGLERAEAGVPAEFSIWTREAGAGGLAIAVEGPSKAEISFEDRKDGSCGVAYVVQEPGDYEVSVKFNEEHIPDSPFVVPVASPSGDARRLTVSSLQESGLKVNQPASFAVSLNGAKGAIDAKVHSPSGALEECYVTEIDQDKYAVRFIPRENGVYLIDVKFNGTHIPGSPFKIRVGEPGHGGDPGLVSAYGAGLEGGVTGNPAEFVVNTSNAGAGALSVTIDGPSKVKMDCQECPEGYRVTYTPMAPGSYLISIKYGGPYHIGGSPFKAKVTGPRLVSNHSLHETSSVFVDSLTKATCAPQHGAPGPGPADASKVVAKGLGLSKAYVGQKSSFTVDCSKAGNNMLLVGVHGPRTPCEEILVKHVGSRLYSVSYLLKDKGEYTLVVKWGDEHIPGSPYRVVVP
# Sequence of UniProt P14923 (P14923 whole entry): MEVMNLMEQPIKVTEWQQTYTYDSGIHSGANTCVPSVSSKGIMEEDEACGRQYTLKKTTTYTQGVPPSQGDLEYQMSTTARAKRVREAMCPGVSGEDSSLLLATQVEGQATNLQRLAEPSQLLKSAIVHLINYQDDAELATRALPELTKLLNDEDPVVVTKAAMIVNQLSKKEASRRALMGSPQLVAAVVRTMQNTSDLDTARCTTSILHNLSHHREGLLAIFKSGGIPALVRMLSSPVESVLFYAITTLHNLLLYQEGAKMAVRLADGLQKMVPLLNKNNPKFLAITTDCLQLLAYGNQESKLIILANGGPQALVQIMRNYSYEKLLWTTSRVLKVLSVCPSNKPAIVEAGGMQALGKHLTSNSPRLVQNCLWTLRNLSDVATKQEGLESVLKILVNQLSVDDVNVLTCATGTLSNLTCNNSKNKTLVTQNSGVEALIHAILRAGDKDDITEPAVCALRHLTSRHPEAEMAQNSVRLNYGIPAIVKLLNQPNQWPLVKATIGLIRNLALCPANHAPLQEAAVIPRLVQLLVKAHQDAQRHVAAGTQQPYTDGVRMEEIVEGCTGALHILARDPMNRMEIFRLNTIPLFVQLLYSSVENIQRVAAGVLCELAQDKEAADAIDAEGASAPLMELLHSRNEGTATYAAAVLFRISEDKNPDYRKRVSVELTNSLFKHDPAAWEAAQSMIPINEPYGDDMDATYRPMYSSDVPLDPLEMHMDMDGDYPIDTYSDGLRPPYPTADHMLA
row,Target,lysine labeling ratio R10:1
1,PSMB4 (lysine site: K201) (UniProt P28070),3.87 (inactive)
2,CELSR2 (lysine site: K2121) (UniProt Q9HCU4),2.98 (inactive)
3,UniProt P14618 (lysine site: K247),3 (inactive)
4,XRCC6 (lysine site: K129) (UniProt P12956),1.62 (active)
5,SLC39A6 (lysine site: K164) (UniProt Q13433),7.08 (inactive)
6,SLC12A7 (lysine site: K393) (UniProt Q9Y666),3.46 (inactive)
7,PDIA4 (lysine site: K366) (UniProt P13667),1.22 (active)
8,SAFB2 (lysine site: K829) (UniProt Q14151),1.92 (active)
9,JUP (lysine site: K656) (UniProt P14923),0.972 (active)
10,YBX1 (lysine site: K264) (UniProt P67809),4.18 (inactive)
11,CCT4 (lysine site: K531) (UniProt P50991),3.03 (inactive)
12,EHD2 (lysine site: K220) (UniProt Q9NZN4),2.14 (inactive)
13,UniProt O00487 (lysine site: K154),0.527 (active)
14,GANAB (lysine site: K269) (UniProt Q14697),2.12 (inactive)
15,PTPRJ (lysine site: K281) (UniProt Q12913),0.907 (active)
16,CHST14 (lysine site: K226) (UniProt Q8NCH0),1.36 (active)
17,FLNA (lysine site: K578) (UniProt P21333),1.25 (active)
18,RPS3A (lysine site: K249) (UniProt P61247),1.8 (active)
19,UniProt Q15149 (lysine site: K1896),5.17 (inactive)
20,FN1 (lysine site: K269) (UniProt P02751),9.87 (inactive)

row,Target,lysine labeling ratio R10:1
1,THBS1 (lysine site: K306) (UniProt P07996),2.27 (inactive)
2,RPL3 (lysine site: K373) (UniProt P39023),2.31 (inactive)
3,UniProt Q12891 (lysine site: K148),1.46 (active)
4,SPTBN1 (lysine site: K997) (UniProt Q01082),2.87 (inactive)
5,PTPRF (lysine site: K61) (UniProt P10586),1.48 (active)
6,FLNA (lysine site: K1824) (UniProt P21333),5.16 (inactive)
7,EPRS (lysine site: K328) (UniProt P07814),1.73 (active)
8,STOM (lysine site: K235) (UniProt P27105),4.28 (inactive)
9,CTNNA1 (lysine site: K748) (UniProt P35221),2.15 (inactive)
10,FOLR1 (lysine site: K76) (UniProt P15328),3.42 (inactive)
11,LMO7 (lysine site: K1264) (UniProt Q8WWI1),4.64 (inactive)
12,UniProt P62273 (lysine site: K13),1.45 (active)
13,PFN1 (lysine site: K127) (UniProt P07737),2.19 (inactive)
14,LMO7 (lysine site: K305) (UniProt Q8WWI1),3.84 (inactive)
15,C3 (lysine site: K692) (UniProt P01024),7.71 (inactive)
16,UniProt Q16181 (lysine site: K373),2.37 (inactive)
17,UniProt Q00341 (lysine site: K494),2.15 (inactive)
18,ITGA3 (lysine site: K620) (UniProt P26006),1.8 (active)
19,DIABLO (lysine site: K219) (UniProt Q9NR28),1.92 (active)
20,UniProt P25705 (lysine site: K132),1.76 (active)
